D1 potentiator = enhances dopamine response at the human D1 receptor; P21728; HEK293 TREx D1 cells, calcium flux, dopamine EC20 potentiation; potentiation, % at 10 µM; 0.036% of 360,000 active; in the data active = potentiation above about 30%; also: 0% is about no effect
Target sequence (P21728 whole entry, looked up): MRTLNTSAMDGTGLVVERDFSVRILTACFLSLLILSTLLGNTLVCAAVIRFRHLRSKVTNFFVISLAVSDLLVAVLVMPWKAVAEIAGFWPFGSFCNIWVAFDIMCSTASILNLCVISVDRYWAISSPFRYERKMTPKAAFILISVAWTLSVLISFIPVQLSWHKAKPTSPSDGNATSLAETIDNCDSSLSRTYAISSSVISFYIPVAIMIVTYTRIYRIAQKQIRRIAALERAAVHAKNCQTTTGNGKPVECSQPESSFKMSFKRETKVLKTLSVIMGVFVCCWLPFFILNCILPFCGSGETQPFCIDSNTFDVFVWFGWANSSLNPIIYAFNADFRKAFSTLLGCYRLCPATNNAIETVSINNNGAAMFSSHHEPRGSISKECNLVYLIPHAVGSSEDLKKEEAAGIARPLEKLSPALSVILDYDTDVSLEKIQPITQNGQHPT
D1 agonist = human D1 receptor agonism | P21728 | HEK293 T-REx D1 cells, calcium flux, agonist mode | activation, % at 2 µM | 1% of 360,000 active; in the data active = activation above about 30%; also: 0% is about no effect
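Inducible HEK293 T-REx D1 cells, force-coupled to calcium signalling, were plated at 4000 cells/well with tetracycline and held overnight at 30 C. After no-wash calcium dye loading, compound-evoked calcium rise over 180 s flagged agonists.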
ERG Ets-DNA blk = ERG Ets/DNA interaction inhibition; P11308; fluorescence polarization, His-ERG Ets domain / labelled DNA; Potency, µM (titrated, usually from 76.9 µM), for the others: at the top dose FP activity, negative = inhibition, most hits filed as inhibitors; 0.028% of 370,000 active; AID 624246; active = well fitted inhibition curve with a large enough effect in the polarisation, with a control signal flat; inconclusive = small, poorly fitted or top-dose-only effect, or effect the other way, or a change in a side signal; inactive = no such curve, though single readings can be large or run the other way; the % refers to the polarisation;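 also: polarization taken with two DNA probes labelled with fluorescein and Texas red; potency is read from the fitted curve at half-maximal effect; % of control where 0% means no effect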
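His-tagged ERG Ets domain (1 uM in the protein solution; 300mM KCl, 50mM Tris-HCl, 1mM EDTA, 1mM DTT, pH 7.5) received compound, then a probe mix of 5 nM fluorescein-DNA and 100nM Texas-615-DNA. Fluorescence polarization was read for both dyes.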
D1 antagonist = antagonists of human D1 dopamine receptor; 3.2% of 360,000 active; AID 504652; activity change, negative = inhibition, % at 10 µM; P21728; HEK293 TREx D1 cells, calcium flux, dopamine EC80; active compounds read low; in the data active = activity change below about -30%; also: % is scaled to controls: 0 for no effect and ±100 for the full control effect
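Inducible Hek293 Trex D1 cells (tetracycline, overnight, 30 C). Calcium dye 30–90 min RT. Antagonist mode: EC80 dopamine added after 180 s compound read.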
DRD3 antagonist = antagonists of human D3 dopamine receptor | P35462 | D3R cells, DiscoveRx beta-arrestin luminescence, antagonist mode; active compounds read low | max response, negative = inhibition, % | 2.5% of 360,000 active | AID 652054; in the data active = max response below about -50%; inconclusive = no clear call, values can overlap the other calls; also: % is scaled to controls: 0 for no effect and ±100 for the full control effect
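Cells plated overnight at 1500 cells/well, then exposed to library compounds with dopamine controls for 90 minutes at 37 degrees C. DiscoveRx reagent added for 30–60 minutes at room temperature; luminescence read, quantitative HTS format.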
DRD3 agonist = D3 dopamine receptor (human) agonism. P35462. D3R DiscoveRx beta-arrestin cells, luminescence, 90 min. max activation, %. 0.58% of 410,000 active. AID 652048; in the data active = max activation above about 30%; also: 0% is about no effect
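Cells at 1500/well, incubated overnight, then treated with pinned compounds (dopamine as control) for 90 min at 37 degrees C. DiscoveRx reagent added for 30 - 60 minutes at room temperature; luminescence read.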
An asterisk follows results filed as active; ? = inconclusive; / = no result shown; ! = a repeat was not active. The list is not random: actives were taken first. Their share in the collection is about 6.1%.

SMILES	D1 potentiator	D1 agonist	ERG Ets-DNA blk	D1 antagonist	DRD3 antagonist	DRD3 agonist
CC(Sc1nnc(N)s1)C(=O)NNC(=O)c1cccc(Cl)c1 (stereo not given)	/	/	13.8%	/	-10.6	0.9
Cc1cc(OCC(=O)Nc2cc(-c3nc4ccccc4[nH]3)ccc2C)ccc1Cl	-4.7	18.4	0.0%	12.5	/	18.8
COc1cc2ccccc2cc1C(=O)Nc1ccc2oc(-c3ccccc3)nc2c1	-2.2	5.7	-0.4%	7.9	/	10.8
O=[N+]([O-])c1ccccc1CNc1ccc(F)c(Cl)c1	7.0	-1.8	1.3%	-0.7	-15.5	-5.8
CC(C)CN1CCc2nc(N3CCN(c4ncccn4)CC3)ncc2C1	-0.1	-0.1	7.2%	-4.1	/	5.7
Cc1ccc(/C=c2\sc3n(c2=O)CN(c2ccc(Br)cc2)CN=3)o1	-11.3	-0.2	4.2%	-38.9*	-12.8	-0.7
CCOC(=O)c1cc2sccc2n1CC(=O)Nc1ccc(OC)cc1OC	-3.1	7.2	/	-39.3*	-4.9	-4.5
O=C(CSc1nc2ccccc2c(=O)n1CCCN1CCOCC1)Nc1ccccc1OC(F)F	/	/	-4.3%	/	-1.3	0.3
COc1ccc(N(CC(=O)NC(C)(C)C)C(=O)CCC(=O)Nc2nccs2)c(OC)c1	-6.4	-0.9	9.2%	-31.3*	0.9	-2.4
COC(=O)C1=C(C)NC(C)=C(C(=O)OC)C1c1ccco1	-2.4	1.1	3.2%	5.2	5.6	-1.8
CN(C)c1ccc(C2CNC(c3ccc(Cl)c([N+](=O)[O-])c3)c3[nH]c4ccccc4c32)cc1 (stereo not given)	-9.2	1.7	3.3%	7.5	-27.3	-5.5
CNC(=S)NC1CC2CCC(C1)N2Cc1ccccc1 (stereo not given)	-10.4	1.2	/	-3.5	-81.3*	-35.4
COc1ccc(C(=O)N[C@H](C(=O)NCc2ccco2)C(C)C)cc1	-0.3	1.9	-24.4%	8.3	0.9	-0.8
COc1ccc(OC)c(CN2CCN(Cc3ccc(OC)c(OC)c3OC)CC2)c1	/	/	/	/	?	-4.9
COCCNC(=O)C(=O)Nc1cc2c3c(c1)CCC(=O)N3CCC2	-8.1	3.1	12.8%	-30.6*	3.9	2.4
COc1ccc(C(=O)Nc2ccc(SC(F)F)cc2)cc1	-8.1	45.9*	3.5%	-5.4	12.0	-1.3
Cc1cc(C(=O)NNC(=O)COc2ccccc2Cl)n[nH]1	3.6	3.9	-14.4%	-5.1	-0.3	-5.9
CC(CN1CCN(C)CC1)OC(=O)c1ccc(F)cc1 (stereo not given)	2.9	1.1	-0.5%	-12.1	-18.9	-16.6
O=C(CCCN1CCC(n2c(=S)[nH]c3ccccc32)CC1)c1ccc(F)cc1	/	/	/	/	/	-24.8
CCN(C(=O)Cn1nc(C)n2c(cc3cc(C)ccc32)c1=O)c1ccccc1	-5.5	0.5	3.4%	-42.7*	-1.4	2.1
CCN1CCCC1CN(Cc1cc2ccc(C)cc2[nH]c1=O)C(=S)Nc1ccc(F)cc1 (stereo not given)	-3.3	1.6	6.3%	24.0	-82.4*	-24.5
O=C(COc1ccc(Cl)cc1Cl)N/N=C/CCc1ccccc1	-6.6	5.7	0.4%	27.2	-54.5*	-2.2
CC1(c2ccc(OC(F)F)cc2)NC(=O)N(CC(=O)NC2CCCCC2)C1=O (stereo not given)	6.5	8.8	-0.3%	11.6	-20.5	-4.6
Cc1cc(C)c(S(=O)(=O)N2CCCCC2)cc1N(C)S(=O)(=O)c1ccc(Cl)cc1	3.5	2.6	2.0%	-30.6*	5.2	-4.9
COc1ccc(-n2c(-c3ccco3)nc3c(cnn3-c3ccccc3C)c2=O)cc1	-8.6	2.1	15.3%	-30.4*!	0.5	5.3
SMILES	D1 potentiator	D1 agonist	ERG Ets-DNA blk	D1 antagonist	DRD3 antagonist	DRD3 agonist
Cc1cccc(NC(=O)c2ccc(COc3ccccc3)o2)n1	-8.6	3.0	-9.9%	-1.5	-6.8	-6.0
CCCCn1c(N)c(N(CCOC)C(=O)c2ccc(C)c(S(=O)(=O)N3CCCCC3)c2)c(=O)[nH]c1=O	-2.5	5.7	-15.9%	-38.0*	10.3	4.9
Cc1ccc(S(=O)(=O)n2c3ccc(F)cc3c3nc(C)sc32)cc1	-3.9	1.7	/	-31.5*	/	/
CCCNS(=O)(=O)c1ccc(OCC(=O)Nc2ccc3c(c2)OCO3)cc1	-0.1	0.4	1.3%	2.4	-26.9	-1.7
COCCN1C(=O)/C(=C/c2ccc(OCc3ccc(C(=O)O)cc3)c(OC)c2)SC1=Nc1ccccc1	-4.0	4.1	0.0%	-36.5*	35.2	13.6
COc1ccc(C(CNC(=O)C(C)c2ccc3cc(OC)ccc3c2)N(C)C)cc1 (stereo not given)	-2.4	6.9	-15.5%	6.5	-75.5*	-12.3
O=C(NCC(c1ccco1)N1CCN(c2ccccc2)CC1)C(=O)NC1CCCCC1 (stereo not given)	-3.0	-1.1	2.1%	12.2	3.3	36.7*
Cc1ccc(N(C)S(=O)(=O)c2cccc(C(=O)Nc3nc4ccccc4[nH]3)c2)cc1	-6.0	5.3	-9.8%	11.1	34.3	42.2*
COC(=O)Cn1c(O)c(N=NC(=O)c2ccc3c(c2)OCO3)c2ccccc21	2.5	0.4	-5.4%	-34.9*	-14.9	3.5
COc1ccc(S(=O)(=O)NN(C)c2ncc(C(F)(F)F)cc2Cl)cc1	-3.8	-0.4	8.8%	-5.1	-21.1	-3.7
CCn1ccc(C(=O)Nc2ccccc2Cl)n1	-3.6	1.6	-12.7%	-0.6	-95.9*	-9.8
CCCC(c1nnnn1C(C)(C)C)N1CCN(c2ccccc2)CC1 (stereo not given)	-1.6	5.0	-7.6%	-9.0	3.1	4.1
C=CCNS(=O)(=O)c1ccc(OCC(=O)OCC)cc1	-3.8	4.2	8.6%	-1.5	-60.2*	7.1
CC(=O)NCCn1c(C)cc2ccccc21	1.0	5.3	-28.8%	8.2	-2.2	7.3
CC(=O)NC1=C(NC2CCS(=O)(=O)C2)C(=O)c2ccccc2C1=O (stereo not given)	-6.0	-0.9	-4.2%	-7.1	-3.7	-14.8
COc1ccccc1-c1nnc(SC/C(O)=C(\C#N)c2nc3ccccc3[nH]2)n1C1CCCCC1	-0.9	1.4	1.9%	-34.3*	13.3	2.3
CCCCn1nnnc1C1(C)CCC(=O)N1CCc1ccccc1F (stereo not given)	/	/	/	/	-2.6	11.3
CC(C)(C)n1nnnc1C(c1cccs1)N1CCN(Cc2ccccc2)CC1 (stereo not given)	8.5	1.2	/	0.6	-25.8	-26.1
COc1ccc(NC(=O)COC(=O)c2ncc(Cl)c(Cl)c2Cl)c(OC)c1	-2.1	0.4	-3.4%	-41.1*	2.1	6.7
Cc1ccsc1C(=O)C1CCCN(Cc2cccn2-c2ccc(Cl)cn2)C1 (stereo not given)	-4.2	5.9	-12.5%	15.8	-66.6*	-11.8

Compound activity as filed in PubChem BioAssay.
